# Inconclusive results are not listed. Entries that show only a call come without a potency. Calls of active or inactive are those of the source. Unless noted, calls come from the whole dose curve; as a rule, active = well fitted curve in the direction sought with a large enough effect; inconclusive = small, poorly fitted or top-dose-only effect, or another doubt; inactive = no such curve, though single readings can be large; an effect the other way counts as inactive or inconclusive.
# Experiments:
# [1] = target: Luciferin 4-monooxygenase (Photinus pyralis) (UniProt P08659); assay: Biochemical firefly luciferase enzyme assay for NPC (AID 624030); note: nearly all actives have a fitted effect of over 70% in size; note: potency is the fitted concentration of half-maximal effect
# Method in brief: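 Purified P. pyralis luciferase at 10 nM in 50 mM Tris Acetate (final), luminescence read within 5 minutes of enzyme addition to compounds. Activity normalised to PTC124 versus DMSO; concentration-response curves classed by r2, magnitude and activity.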
# [2] = qHTS Assay for Identification of Small Molecule Agonists for NFkB Signaling Pathway. (AID 624478);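 note: compounds tested together with TNF alpha at its EC50 of 10 pM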
# Method in brief: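 Compounds were added with 10 pM TNF alpha (EC50 level) to ME-180 NFkB-bla cells in low-serum Opti-MEM and incubated 5 hrs at 37 C. Beta-lactamase FRET read-out used 405 nm excitation and 460 and 530 nm emission.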
# [3] = qHTS Assay for Identification of Small Molecule Antagonists for NFkB Signaling Pathway. (AID 624479; calls by dose curve;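 note: pathway stimulated with TNF alpha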; note: potency is the fitted concentration of half-maximal effect)
# [4] = Cell Proliferation Assay against the TMD8 Cell Line (AID 651645); conditions: TMD8 DLBCL cell line proliferation/viability; at 46.1 µM (top of the series) unless noted;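 note: cells exposed to compound for 48 h before reading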
# Method in brief: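 Viability by CellTiter-Glo after 48 h compound exposure of 500 log-phase TMD8 cells per well (RPMI, 5% FBS). Percent activity scaled between DMSO (100%) and 9.2 uM final bortezomib (0%).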
# [5] = Cell Proliferation Assay against the HBL1 Cell Line (AID 651646); conditions: HBL1 DLBCL cells; at 46.1 µM (top of the series) unless noted;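 note: cells exposed to compound for 48 h before reading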
# Method in brief: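 HBL1, 500 cells/well, RPMI no phenol red + 5% FBS; cpd pinned, 48 h 37C/5% CO2; CellTiter-Glo, 15 min RT, luminescence. % activity: DMSO = 100%, bortezomib 9.2 uM final = 0%.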
# [6] = qHTS of Trypanosoma Brucei Inhibitors: LOPAC Validation (AID 624147); note: potency is the fitted concentration of half-maximal effect
# Method in brief: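 Enzyme and substrate buffer are dispensed first and compound is pin-transferred. ADP at 130 uM final then starts the reaction, which runs 45 min at room temperature. Detection reagent is added for 10 min before luminescence is imaged.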
# [7] = target: Glucagon-like peptide 1 receptor (Homo sapiens) (UniProt P43220); assay: qHTS of GLP-1 Receptor Agonists: LOPAC Validation (AID 624148);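 note: higher luminescence signal means agonism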
# Method in brief: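 HEK293 cells stably co-expressing GLP-1R and a cAMP-responsive luciferase reporter, plated 12 hours before compound, then incubated 4-6 hr at 37 deg C. Luminescence read 12 min after detection reagent.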
# [8] = HTS Assay for Allosteric Antagonists of the Human D2 Dopamine Receptor: Hit Validation in HTRF (AID 624455);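 note: stable D1 dopamine receptor cell line scored for blocking the D1 response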
# Method in brief: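 Inhibition of the D1-mediated response was measured by HTRF. Cells used were a line stably expressing the D1 dopamine receptor.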
# [9] = target: Glutaminase kidney isoform, mitochondrial (Homo sapiens) (UniProt O94925); assay: qHTS for Inhibitors of Glutaminase (GLS): LOPAC Validation (AID 624146); note: nearly all actives have a fitted effect of over 60% in size; note: potency is the fitted concentration of half-maximal effect
# Method in brief: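 Human kidney-isoform GLS in 45 mM KH2PO4 pH 8.2, 0.02% Tween-20, with compound, started with 1mM L-Glutamine (added stock). Glutamate oxidase/HRP/Amplex red coupled fluorescence read at start and after 30 min at RT.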
# [10] = S16 Schwann cell viability assay (CellTiter-Glo assay) (AID 624031);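 note: cellular ATP luminescence as a viability measure; nearly all actives have a fitted effect of over 70% in size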
# Method in brief: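 Luminescent ATP read-out (CellTiter-Glo) after 24 h compound exposure of native S16 rat Schwann cells at 37 °C. Signals were normalized between cell-free wells and DMSO-treated cells, set as 0% activity.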
# [11] = S16 Schwann cell PMP22 intronic element firefly luciferase assay (AID 624032); note: nearly all actives have a fitted effect of over 30% in size; note: potency is the fitted concentration of half-maximal effect
# Method in brief: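 Rat S16 Schwann cells stably carrying firefly luciferase driven by a PMP22 intronic element, in 10% FBS, treated 24 h at 37 C. ONE-Glo luminescence normalized to PTC124 control and DMSO (0%); curves classed by r2, magnitude and activity.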
# [12] = S16 Schwann cell PMP22 intronic element beta-lactamase assay (AID 624044; calls by dose curve; note: nearly all actives have a fitted effect of over 15% in size)
# Method in brief: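 Beta-lactamase reporter under a PMP22 intronic regulatory element in stable S16 rat Schwann cells; 24 h compound exposure. 460 nm blue signal normalized between DMSO (0%) and potassium clavulanate, with 535 nm FRET tracking viability; curves classed by r2 and response.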
# [13] = Cytotoxicity counterscreen for NFkB agonists and antagonists (AID 624476);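 note: cells exposed to compound for 48 hours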; note: potency is the fitted concentration of half-maximal effect
# [14] = Cell Proliferation Assay against the TMD8 Cell Line (Caspase readout at 16 hrs) (AID 651712)
# Method in brief: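 Caspase-Glo luminescence after 16 h compound exposure of TMD8 cells, 37 °C, 5% CO2. Medium: RPMI without phenol red, 5% FBS. Normalisation: DMSO = 0%, bortezomib 9.2 uM final = 100%.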
# [15] = target: Voltage-gated inwardly rectifying potassium channel KCNH2 (Homo sapiens) (UniProt Q12809); assay: qHTS Assay for Small Molecule Inhibitors of the Human hERG Channel Activity (AID 588834);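 note: top concentration of the series differs between compounds; lower thallium flux fluorescence means stronger hERG block; nearly all actives have a fitted effect of over 50% in size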
# Method in brief: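 hERG block measured as reduced thallium-dye (FluxOR) fluorescence after stimulation buffer addition, read over 2 min. Cells were hERG-BacMam-transduced U2OS exposed to compound ~10 min […]; concentration-response fitted with Hill equation for AC50.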
# Chain of Glucagon-like peptide 1 receptor (Homo sapiens) (P43220 whole entry, looked up): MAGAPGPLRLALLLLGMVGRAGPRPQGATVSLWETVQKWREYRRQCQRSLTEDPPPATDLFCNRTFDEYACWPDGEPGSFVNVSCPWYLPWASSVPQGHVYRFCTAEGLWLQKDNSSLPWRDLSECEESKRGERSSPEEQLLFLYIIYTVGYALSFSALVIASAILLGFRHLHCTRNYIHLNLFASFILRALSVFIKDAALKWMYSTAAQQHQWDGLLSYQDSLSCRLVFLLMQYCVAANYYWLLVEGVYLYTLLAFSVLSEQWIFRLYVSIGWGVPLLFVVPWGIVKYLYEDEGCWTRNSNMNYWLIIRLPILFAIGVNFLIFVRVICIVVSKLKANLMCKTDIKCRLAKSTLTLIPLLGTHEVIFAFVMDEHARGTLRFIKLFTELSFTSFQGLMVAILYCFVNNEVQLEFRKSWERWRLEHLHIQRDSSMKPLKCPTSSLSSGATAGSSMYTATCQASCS
# Chain of Luciferin 4-monooxygenase (Photinus pyralis) (P08659 whole entry, looked up): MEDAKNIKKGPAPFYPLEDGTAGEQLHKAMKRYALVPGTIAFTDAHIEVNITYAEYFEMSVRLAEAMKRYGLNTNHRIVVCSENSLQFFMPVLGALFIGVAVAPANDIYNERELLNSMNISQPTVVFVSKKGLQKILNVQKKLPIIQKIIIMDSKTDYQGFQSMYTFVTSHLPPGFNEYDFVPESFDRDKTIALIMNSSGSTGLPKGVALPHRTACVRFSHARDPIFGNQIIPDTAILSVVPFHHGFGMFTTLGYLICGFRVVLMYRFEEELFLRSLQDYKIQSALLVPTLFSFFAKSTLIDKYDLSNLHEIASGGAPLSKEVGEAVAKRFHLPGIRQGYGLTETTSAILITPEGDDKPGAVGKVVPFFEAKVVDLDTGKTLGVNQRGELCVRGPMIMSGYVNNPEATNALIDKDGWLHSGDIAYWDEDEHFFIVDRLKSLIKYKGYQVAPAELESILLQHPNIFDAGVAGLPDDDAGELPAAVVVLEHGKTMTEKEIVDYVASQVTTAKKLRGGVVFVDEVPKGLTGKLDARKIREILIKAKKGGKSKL
# Chain of Glutaminase kidney isoform, mitochondrial (Homo sapiens) (O94925 whole entry, looked up, canonical isoform): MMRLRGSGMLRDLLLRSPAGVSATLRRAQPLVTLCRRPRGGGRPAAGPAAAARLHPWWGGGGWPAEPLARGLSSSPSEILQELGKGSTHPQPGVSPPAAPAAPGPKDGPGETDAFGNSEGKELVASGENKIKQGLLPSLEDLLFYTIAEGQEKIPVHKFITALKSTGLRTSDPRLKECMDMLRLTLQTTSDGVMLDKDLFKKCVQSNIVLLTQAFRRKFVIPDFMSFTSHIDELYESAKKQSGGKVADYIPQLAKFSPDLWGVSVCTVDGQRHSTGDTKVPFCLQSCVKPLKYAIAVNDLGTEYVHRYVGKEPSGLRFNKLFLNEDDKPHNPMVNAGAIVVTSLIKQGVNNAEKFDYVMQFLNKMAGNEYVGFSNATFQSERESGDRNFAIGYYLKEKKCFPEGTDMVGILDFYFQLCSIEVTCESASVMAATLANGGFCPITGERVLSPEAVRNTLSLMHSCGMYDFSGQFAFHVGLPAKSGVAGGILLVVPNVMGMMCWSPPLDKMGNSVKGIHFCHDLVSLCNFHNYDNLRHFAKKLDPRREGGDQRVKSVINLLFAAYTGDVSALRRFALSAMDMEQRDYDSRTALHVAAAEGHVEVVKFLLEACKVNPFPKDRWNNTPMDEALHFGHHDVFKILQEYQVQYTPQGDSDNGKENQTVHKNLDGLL
# Chain of Voltage-gated inwardly rectifying potassium channel KCNH2 (Homo sapiens) (Q12809 whole entry, looked up): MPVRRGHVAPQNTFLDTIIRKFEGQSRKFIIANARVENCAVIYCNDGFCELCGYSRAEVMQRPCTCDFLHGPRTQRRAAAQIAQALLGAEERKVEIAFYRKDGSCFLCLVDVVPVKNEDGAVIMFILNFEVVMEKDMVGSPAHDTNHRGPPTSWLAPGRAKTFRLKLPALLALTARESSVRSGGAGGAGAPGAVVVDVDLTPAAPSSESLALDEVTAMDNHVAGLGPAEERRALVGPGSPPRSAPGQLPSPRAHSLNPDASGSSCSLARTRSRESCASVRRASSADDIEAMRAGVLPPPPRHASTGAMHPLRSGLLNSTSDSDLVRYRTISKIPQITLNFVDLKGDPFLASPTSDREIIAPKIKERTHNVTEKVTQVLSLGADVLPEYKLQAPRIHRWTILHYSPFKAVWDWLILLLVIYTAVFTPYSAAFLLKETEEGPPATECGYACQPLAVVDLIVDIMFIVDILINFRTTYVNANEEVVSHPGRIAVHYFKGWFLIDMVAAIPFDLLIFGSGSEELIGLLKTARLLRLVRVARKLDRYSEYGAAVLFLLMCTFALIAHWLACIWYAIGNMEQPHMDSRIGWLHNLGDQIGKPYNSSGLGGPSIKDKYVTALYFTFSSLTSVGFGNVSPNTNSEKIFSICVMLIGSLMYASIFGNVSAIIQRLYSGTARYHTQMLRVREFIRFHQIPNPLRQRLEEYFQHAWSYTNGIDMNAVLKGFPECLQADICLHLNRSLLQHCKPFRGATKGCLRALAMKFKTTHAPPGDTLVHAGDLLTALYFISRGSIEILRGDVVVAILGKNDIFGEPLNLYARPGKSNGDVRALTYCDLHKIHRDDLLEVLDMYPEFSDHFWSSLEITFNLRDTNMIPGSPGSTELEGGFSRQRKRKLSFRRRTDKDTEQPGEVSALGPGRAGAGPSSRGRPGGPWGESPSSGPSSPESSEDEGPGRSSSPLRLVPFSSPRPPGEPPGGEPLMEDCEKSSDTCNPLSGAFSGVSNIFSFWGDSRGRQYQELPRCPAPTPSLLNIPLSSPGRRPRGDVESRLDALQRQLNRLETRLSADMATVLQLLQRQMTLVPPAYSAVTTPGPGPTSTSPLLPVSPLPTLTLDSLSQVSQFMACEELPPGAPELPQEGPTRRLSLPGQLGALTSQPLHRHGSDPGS
smiles,measurement,setting,value
COc1cc2c(N3CCN(C(=O)Nc4ccc(OC(C)C)cc4)CC3)ncnc2cc1OCCCN1CCCCC1,Potency,[1],inactive
same,outcome,[2],inactive
same,Potency,[3],inactive
same,viability (% of control),[4],19.9%
same,"viability, percent of control",[5],15.5%
O=C(CCc1ccc(O)cc1)c1c(O)cc(O)cc1O,Potency,[6],inactive
same,outcome,[7],inactive
same,outcome,[8],inactive
C[C@H](Cc1ccc(O)c(O)c1)[C@@H](C)Cc1ccc(O)c(O)c1,Potency,[9],0.631 µM (active)
same,Potency,[6],12 µM (active)
same,outcome,[7],inactive
same,outcome,[8],inactive
CCC1=C(C)CN(C(=O)NCCc2ccc(S(=O)(=O)NC(=O)NC3CCC(C)CC3)cc2)C1=O (stereo not given),Potency,[1],inactive
same,Potency,[10],inactive
same,Potency,[11],32.2 µM (active)
same,Potency,[12],inactive
CC(C)[N+]1(C)[C@@H]2CC[C@H]1CC(OC(=O)C(CO)c1ccccc1)C2 (stereo not given in full),Potency,[1],inactive
COc1cc2c(cc1OC)C1CC(=O)C(CC(C)C)CN1CC2 (stereo not given),Potency,[1],inactive
same,Potency,[10],inactive
same,Potency,[6],inactive
same,outcome,[7],inactive
CC1=C(C(=O)O)N2C(=O)[C@@H](NC(=O)[C@H](N)C3=CCC=CC3)[C@H]2SC1,Potency,[1],inactive
CCOC(=O)C(C)Oc1cccc2c(=O)n(CC(=O)Nc3ccc4c(c3)OCCO4)ccc12 (stereo not given),Potency,[9],inactive
same,Potency,[6],inactive
same,outcome,[7],inactive
same,outcome,[8],inactive
same,Potency,[13],inactive
same,outcome,[2],inactive
same,Potency,[3],inactive
same,viability (% of control),[4],109%
same,"viability, percent of control",[5],108%
same,Potency,[14],inactive
Cc1nc(-c2ccc(OCC(C)C)c(C#N)c2)sc1C(=O)O,Potency,[1],0.0361 µM (active)
Cc1nccn1CC1CCc2c(c3ccccc3n2C)C1=O (stereo not given),Potency,[1],inactive
CCN(CC)CCOc1ccc(Nc2ncc3cc(-c4c(Cl)cccc4Cl)c(=O)n(C)c3n2)cc1,Potency,[13],2.35 µM (active)
same,outcome,[2],inactive
same,Potency,[3],7.49 µM (active)
same,viability (% of control),[4],0.582%
same,"viability, percent of control",[5],1.36%
Oc1ccc2ccccc2c1SSc1c(O)ccc2ccccc12,outcome,[7],inactive
same,outcome,[8],inactive
CC(C)c1nc(CN(C)C(=O)N[C@H](C(=O)N[C@@H](Cc2ccccc2)C[C@H](O)[C@H](Cc2ccccc2)NC(=O)OCc2cncs2)C(C)C)cs1,Potency,[1],inactive
Cc1ccc(NC(=O)c2ccc(CN3CCN(C)CC3)cc2)cc1Nc1nccc(-c2cccnc2)n1,Potency,[1],12.8 µM (active)
same,Potency,[11],inactive
same,Potency,[13],inactive
same,outcome,[2],inactive
same,viability (% of control),[4],48.3%
same,"viability, percent of control",[5],38%
Cc1ccc(Nc2nccc(N(C)c3ccc4c(C)n(C)nc4c3)n2)cc1S(N)(=O)=O,Potency,[1],inactive
same,Potency,[13],inactive
same,outcome,[2],inactive
same,Potency,[3],16.8 µM (active)
same,viability (% of control),[4],13.2%
same,"viability, percent of control",[5],35.9%
c1cnc2cc3c(cc2n1)C1CNCC3C1,Potency,[1],inactive
COc1cc2nc(N3CCN(C(=O)C4CCCO4)CC3)nc(N)c2cc1OC (stereo not given),Potency,[9],inactive
same,Potency,[6],inactive
same,outcome,[7],inactive
same,outcome,[8],inactive
Cc1nc2n(c(=O)c1CCN1CCC(c3noc4cc(F)ccc34)CC1)CCCC2,Potency,[1],inactive
same,Potency,[10],inactive
same,Potency,[12],inactive
S=c1nc[nH]c2nc[nH]c12,Potency,[15],inactive
same,outcome,[2],inactive
same,Potency,[3],inactive
same,viability (% of control),[4],39.5% [at 92.2 µM]
same,"viability, percent of control",[5],54.4% [at 92.2 µM]
same,Potency,[14],inactive
COc1cc(Nc2c(C#N)cnc3cc(OCCCN4CCN(C)CC4)c(OC)cc23)c(Cl)cc1Cl,Potency,[1],inactive
same,outcome,[2],inactive
same,viability (% of control),[4],4.66%
same,"viability, percent of control",[5],5.95%
same,Potency,[14],inactive
Cc1cccc(-c2[nH]ncc2-c2ccc3ncccc3n2)n1,Potency,[13],inactive
same,outcome,[2],inactive
same,Potency,[3],13.7 µM (active)
same,viability (% of control),[4],76.5% [at 92.2 µM]
same,"viability, percent of control",[5],116% [at 92.2 µM]
same,Potency,[14],inactive
COc1ccc2cc([C@H](C)C(=O)O)ccc2c1,Potency,[1],inactive
same,Potency,[10],inactive
same,Potency,[11],inactive
same,Potency,[9],inactive
same,Potency,[6],inactive
same,outcome,[7],inactive
COc1cc(C(C)=O)ccc1OCCCN1CCC(c2noc3cc(F)ccc23)CC1,Potency,[1],inactive
Nc1nc(N)c(N=O)c(OCC2CCCCC2)n1,Potency,[9],inactive
same,Potency,[6],inactive
same,outcome,[7],inactive
same,outcome,[8],inactive
